# Pf growth 48h = inhibits P. falciparum growth in the first generation, 48 h; Potency, µM (titrated, usually from 28.7 µM), usual class: inhibitors; 310,000 compounds, 5.9% hits; P. falciparum luciferase growth in erythrocytes, 48 h; active = well fitted inhibition curve with a large enough effect; inconclusive = small, poorly fitted or top-dose-only effect, or another doubt; inactive = no such curve, though single readings can be large or run the other way
#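 Luminescence readout; reporter = integrated firefly luciferase in P. falciparum. RBC culture at 2% hematocrit, 0.1% parasitemia final, 37 C/5% CO2; decreased signal taken as growth inhibition.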
# Pf growth 96h = P. falciparum growth inhibition at 96 hours | P. falciparum luciferase reporter growth, 96 h | Potency, µM (series often up to 28.7 µM), hits mostly inhibitors | 320,000 compounds, 6.9% hits | AID 504834; active = well fitted inhibition curve with a large enough effect; inconclusive = small, poorly fitted or top-dose-only effect, or another doubt; inactive = no such curve, though single readings can be large or run the other way
#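 Cell-based qHTS: luciferase-tagged P. falciparum in erythrocytes (2% hematocrit, 0.05% parasitemia final) incubated with compounds for 96 hours, 37 C, 5% CO2; luciferase detection reagent then added and luminescence measured.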
# SARS PLP yeast = SARS-CoV PLP inhibition in yeast | 330,000 compounds, 0.19% hits | Potency, µM (top dose mostly 32.9 µM), usual class: activators | S. cerevisiae expressing SARS-CoV PLpro, growth rescue; note: nearly all actives have a fitted effect of over 55% in size
# NS1 inh = influenza NS1 inhibition; Potency, µM (titrated, usually from 46.1 µM); 270,000 compounds, 0.4% hits; AID 2326; note: actives are rising curves; nearly all actives have a fitted effect of over 50% in size
#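 A cell-based growth assay was used: compounds that relieve NS1-induced slow growth of budding yeast raise OD600. Assay medium was yeast nitrogen base with ammonium sulphate and -URA supplement, pH 6.0, with 2% galactose.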
# RE007 growth inh = less growth of the S. pombe RE007 Vpr strain | S. pombe RE007 Vpr strain, BacTiter-Glo ATP luminescence, 24 h | Potency, µM (highest dose often 92.2 µM), usual class: inhibitors | 360,000 compounds, 0.21% hits | AID 651644; active = well fitted falling curve with a large enough effect; inconclusive = small, poorly fitted or top-dose-only effect; inactive = no such curve, though single readings can be large or run the other way; note: nearly all actives have a fitted effect of over 50% in size
#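 Fission yeast RE007 carrying one integrated HIV-1 vpr copy, seeded at OD 0.01 in PMG+AL medium with 23 nL pinned compound. Grown 24 h at 30 degrees; viability read by BacTiter-Glo luminescence after 5 min.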
# Hits are given with their value; . = inactive; ? = inconclusive; / = no result shown; [ ] = another dose, or the depositor's remark. Rows were chosen to be rich in hits. Some 9.5% of all compounds tested hit in one or more screens of this group. Unless noted, calls come from the whole dose curve.
SMILES,Pf growth 48h,Pf growth 96h,SARS PLP yeast,NS1 inh,RE007 growth inh
Cc1ccc(NC(=O)CCCCCNS(=O)(=O)c2ccc(C)cc2)cc1,?,11.7µM,.,.,.
O=C(Nc1ccncc1)c1ccc(Cl)cc1,?,?,.,.,.
COc1ccc(-c2nc(N)ncc2-c2ccccc2OC)c(O)c1,.,.,.,.,.
Cc1ccc(C(=O)N/N=C/c2ccoc2)cc1C,.,.,.,.,.
COc1ccc(-n2c(C)c(C(C)=O)c3cc(OCC(N)=O)ccc32)cc1,?,?,.,.,.
C[C@@H]1CN([C@H](C)CO)C(=O)c2cc(Br)cnc2O[C@@H]1CN(C)C(=O)Nc1ccccc1,/,/,/,/,.
Cc1c(OCC(=O)NCC(O)c2ccccc2)ccc2c3c(c(=O)oc12)CCC3 (stereo unspecified),.,11.7µM,.,.,.
COc1ccc(N2CCN(c3ccnc4cc(Cl)ccc34)CC2)cc1,?,7.4µM,.,.,.
OCCNc1ncnc2c1ncn2[C@@H]1O[C@@H](CO)[C@H](O)[C@@H]1O,/,/,/,.,/
Nc1cc(C(=O)N2CCN(c3ccc([N+](=O)[O-])cc3)CC2)ccc1N1CC2CC(C1)c1cccc(=O)n1C2 (stereo unspecified),?,?,.,.,.
CCOc1ccc(-n2c(C)c(C(C)=O)c3cc(OCC(N)=O)ccc32)cc1,13.1µM,.,.,.,.
CC[C@@]1(O)C(=O)OCc2c1cc1n(c2=O)Cc2cc3c(N)cccc3nc2-1,1.9µM,1.2µM,.,.,.
Cc1ccc(S(=O)(=O)c2cnc3cc(C)nn3c2N)cc1,.,5.86µM,.,/,.
COC(=O)c1cc(Br)c(=O)n(CCc2ccccc2)c1,.,.[5.75 µM],.,.,.
CCCCCCCC(=O)Nc1ccc(S(=O)(=O)Nc2nccs2)cc1,.,.,.,.,.
CCc1cccc2c1NC(=O)C2(O)CC(=O)c1cccs1 (stereo unspecified),.,.,.,.,.
CN(C)CCNCCN,/,/,/,.,/
CCOc1ccc(-c2nnc(-c3ccncc3)o2)cc1,.,2.9µM,.,.,?
COc1ccc(C(=O)N/N=C/c2cc3ccccc3[nH]c2=S)cc1,/,13µM,.,.,.
CCOC(=O)N1CCC(NC(=O)c2cccn3c(=O)c4cc(Br)ccc4nc23)CC1,2.6µM,.,.,.,.
Cc1cc([N+](=O)[O-])c2ccccc2[n+]1[O-],?,.,.,.,14µM
COc1ccc(/C=N/Nc2cc(N(C)C)nc(N(C)C)n2)cc1,?,12µM,.,.,.
N#CN1CCC(NS(=O)(=O)c2ccc(C(F)(F)F)cc2)C1 (stereo unspecified),?,.,.,/,/
O=C(/C=C/c1cccs1)N1CCC2(CC1)Oc1ccc(Cl)cc1C(=O)C21CC(c2ccccc2)=NO1 (stereo unspecified),13µM,?,.,.,.
CCCCOc1ccc(-c2nnc(-c3cc[n+](C)cc3)o2)cc1,0.41µM,.,.,.,.
SMILES,Pf growth 48h,Pf growth 96h,SARS PLP yeast,NS1 inh,RE007 growth inh
CC(=O)N(c1ccccc1)C1CC(C)N(C(=O)c2ccccc2)c2ccccc21 (stereo unspecified),.,.,.,.,.
CC(=O)Nc1ccc(NC(=O)C(C)OC(=O)C2(c3ccccc3F)CCCC2)cc1 (stereo unspecified),8.3µM,12µM,.,/,.
CC(C)(C)c1ccc(C(=O)c2c[nH]c(C(=O)NCCCN3CCOCC3)c2)cc1,13.1µM,10.4µM,.,.,.
Cc1sc2nc(-c3ccncc3)[nH]c(=O)c2c1-c1ccccc1,.,.,.,.,/
CCOC(=O)c1c(C)n(C)c2ccc(OC(C)=O)cc12,.,?,.,.,.
CC(=O)Oc1ccc(C(=O)[C@H]2[C@H]3C(=O)N(c4ccccc4)C(=O)[C@H]3[C@@H]3C=CC=NN32)cc1,.,.,.,?,.
CCOc1ccc(-c2nnc(-c3ccccc3)o2)cc1,.,2.1µM,.,.,?
CC1=C(C(=O)OC2CCCCC2)C(c2ccc(F)cc2)NC(=O)N1 (stereo unspecified),.,9.3µM,.,.,.
O=C(c1cccs1)N1CCc2c([nH]c3ccccc23)C1c1ccc(Cl)cc1 (stereo unspecified),10.4µM,10.4µM,.,.,.
CC(NC(=O)c1cccnc1Sc1ccccc1)c1ccc(S(N)(=O)=O)cc1 (stereo unspecified),.,.,.,.,.
CN(C(=O)c1c[nH]c(=O)cc1C(F)(F)F)c1ccc(Cl)c(Cl)c1,12µM,.,.,.,.
COC(=O)Nc1ccc(SCC(=O)c2cccc([N+](=O)[O-])c2)cc1,.,.,.,.,.

# Source: PubChem BioAssay
